# Assay outcomes (PubChem BioAssay)
# The list is not random: actives were taken first. Their share in the collection is about 0.49%.
# EPAC1 ag = EPAC1 (human) agonism; AID 720707; O95398; EPAC1 agonist qHTS, biochemical assay; response scale: 100% = response to 6.5 mM cAMP; 360,000 compounds, 0.073% hits; Potency, µM (highest dose often 154 µM), without a hit: at the top dose activation, hits mostly activators; note: nearly all actives have a fitted effect of over 60% in size
#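 Normalized to 6.5 mM cAMP, activity reflects EPAC1-catalysed release of BODIPY-GDP from Rap1B, followed kinetically over 30 min at 480 nm excitation, 540 nm emission. Reaction contained 100 nM EPAC1, 250 nM Rap1B-BODIPY-GDP, 50 uM GDP.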
# EPAC2 ag = agonists of human EPAC2 (RAPGEF4) | Q8WZA2 | EPAC2 activation, biochemical qHTS; response scale: 100% = 6.5 mM cAMP response | Potency, µM (highest dose often 154 µM), inactives show at the highest dose activation, actives largely listed as activators | 360,000 compounds, 0.079% hits; note: nearly all actives have a fitted effect of over 50% in size
#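 Guanine nucleotide exchange by EPAC2 is measured as reduced fluorescence of BODIPY-GDP once it is released from 250 nM Rap1B. Plates are read kinetically for 30 min at room temperature; results are scaled to 6.5 mM cAMP.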
# EPAC2 antag = EPAC2 (human) antagonism | Q8WZA2 | EPAC2 GEF exchange of Rap1B-BODIPY-GDP, fluorescence | Potency, µM (doses to about 114 µM), for inactives: at the top dose activity, negative = inhibition, usual class: inhibitors | 360,000 compounds, 0.18% hits | AID 720708; note: % is set by controls: 0 for no effect and ±100 for the full control effect; nearly all actives have a fitted effect of over 45% in size
# USP1 inh = USP1/UAF1 (human) deubiquitinase inhibition. O94782. recombinant USP1/UAF1, Ub-Rhodamine cleavage fluorescence. Potency, µM (titrated, usually from 57.1 µM), inactives show top-dose activity change, negative = inhibition, most hits filed as inhibitors. 390,000 compounds, 0.23% hits; note: % is set by controls: 0 for no effect and ±100 for the full control effect; nearly all actives have a fitted effect of over 60% in size
# Target sequence (O94782 whole entry, looked up): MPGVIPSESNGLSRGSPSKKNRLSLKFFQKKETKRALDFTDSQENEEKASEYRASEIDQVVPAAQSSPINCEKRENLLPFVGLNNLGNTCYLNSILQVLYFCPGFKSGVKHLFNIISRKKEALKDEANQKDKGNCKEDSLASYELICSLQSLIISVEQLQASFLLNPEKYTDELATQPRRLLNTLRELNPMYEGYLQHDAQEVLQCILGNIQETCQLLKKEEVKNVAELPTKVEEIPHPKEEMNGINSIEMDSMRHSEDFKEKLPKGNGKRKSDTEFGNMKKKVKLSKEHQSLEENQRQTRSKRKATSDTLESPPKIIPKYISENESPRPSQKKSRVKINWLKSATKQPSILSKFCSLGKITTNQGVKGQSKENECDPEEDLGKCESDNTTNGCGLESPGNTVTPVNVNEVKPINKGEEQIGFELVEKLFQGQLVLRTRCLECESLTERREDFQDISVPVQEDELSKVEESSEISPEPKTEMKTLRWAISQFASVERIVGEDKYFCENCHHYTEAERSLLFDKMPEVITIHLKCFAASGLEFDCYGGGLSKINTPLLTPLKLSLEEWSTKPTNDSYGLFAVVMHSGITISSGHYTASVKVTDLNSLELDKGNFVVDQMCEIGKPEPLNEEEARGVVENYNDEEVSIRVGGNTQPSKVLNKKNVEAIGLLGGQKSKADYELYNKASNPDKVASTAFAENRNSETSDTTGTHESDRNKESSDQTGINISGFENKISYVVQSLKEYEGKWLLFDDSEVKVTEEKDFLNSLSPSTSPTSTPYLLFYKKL
#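 High-throughput fluorogenic screen: 1nM USP1/UAF1 complex, Ub-Rho substrate 150nM final, 50mM HEPES pH 7.8 with 0.5mM EDTA, 0.1 mg/ml BSA, 1mM TCEP and 0.01% Tween-20.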
# EPAC1 antag = antagonists of human EPAC1; O95398; EPAC1 GEF assay, Rap1b-BODIPY-GDP exchange fluorescence; Potency, µM (series often up to 115 µM), without a hit: at the top dose activity change, negative = inhibition, actives largely listed as inhibitors; 360,000 compounds, 0.14% hits; AID 720709;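 note: plate controls were vehicle for no effect and positive control for full effect; nearly all actives have a fitted effect of over 50% in size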
# * marks the source's active call; other numbers are inactive results; i = inactive; ? = inconclusive; nt = no result shown. Calls come from the whole dose curve; as a rule, active = well fitted curve in the direction sought with a large enough effect; inconclusive = small, poorly fitted or top-dose-only effect, or another doubt; inactive = no such curve, though single readings can be large; an effect the other way counts as inactive or inconclusive. Potency is the fitted concentration of half-maximal effect.
SMILES,EPAC1 ag,EPAC2 ag,EPAC2 antag,USP1 inh,EPAC1 antag
CCCCOc1ccc(CNC(=O)CCCN2C(=O)CSc3c2c(C)nn3-c2ccccc2)cc1,nt,nt,nt,-24%,nt
CC(C)CCNc1nc2c(S(=O)(=O)c3ccc(Br)cc3)nnn2c2ccsc12,nt,nt,nt,-16%,nt
O=C(COc1ccc(F)cc1)OCc1cc(=O)n2nc(C3CC3)sc2n1,nt,nt,nt,-3%,nt
CC(C)CN(CCCNC(=O)Cn1ncc2c3ccccc3n(C)c2c1=O)CC(C)C,nt,nt,nt,-28%,nt
COc1cc2c(C#N)c(N3CCCC3)nc(N)c2c(N)n1,-4%,26%,-18%,7.9µM*,?
CCCn1nc([N+](=O)[O-])c(C(C#N)c2nc3ccccc3o2)c(Cl)c1=O (configuration not stated),-10%,-28%,56µM*,-25%,-17%
CCNC(=S)N/N=C/c1sc(N2CCCCC2)nc1-c1cccs1,-52%,1%,?,?,89µM*
COc1ccccc1NC(=O)c1sc2nc(Cc3ccccc3)cc(C(F)(F)F)c2c1N,2%,-6%,79µM*,?,-9%
COc1ccccc1NS(=O)(=O)c1cc([N+](=O)[O-])ccc1N/N=C/c1c(C)[nH]c2ccccc12,-1%,-6%,0%,28µM*,-2%
O=C(Cn1c(=O)n2nc(-c3cccc(F)c3)nc2c2ccccc21)N1CCN(c2ccc(F)cc2)CC1,nt,nt,nt,-14%,nt
S=c1[nH]nc(-c2cc(-c3ccccc3)n[nH]2)n1/N=C/c1cccc(Cl)c1,89µM*,3%,-21%,?,50µM*
O=C1C(=Cc2cn(-c3ccccc3)nc2-c2ccc(OCc3ccccc3)cc2)SC(=S)N1CCS(=O)(=O)O,-1%,-6%,?,nt,?
Cc1ccc2cccc(Oc3ncnc4scc(-c5ccc(Cl)cc5)c34)c2n1,23%,1%,-2%,14µM*,-1%
CN(C)c1ccc(/C=C/C(=O)c2cccc(Br)c2)cc1,100µM*,100µM*,56%,i,68%
Cc1ccc(-c2cn3nc(-c4ccccc4)c(-c4ccccc4)nc3n2)cc1,16%,100µM*,213%,?,7%
Cc1ccc(Nc2c(-c3ccccn3)nc3cccc(C)n23)cc1,-9%,-1%,32µM*,-22%,-1%
Cc1noc2nc(C(=O)O)nc(N3CCCCC3)c12,nt,nt,nt,-12%,nt
Nc1nc(NCCO)nc(N2CCCCCC2)c1[N+](=O)[O-],-4%,9%,16%,-12%,-4%
C/C(CC(=O)Nc1ccc2ccccc2c1)=N\NC(=O)c1cnccn1,40µM*,-1%,-6%,-3%,55%
Oc1cccc(/C=N/NC(=S)Nc2cccnc2)c1O,-7%,4%,9%,-21%,11µM*
CCc1ccc(NC(=O)/C(C#N)=C/c2cc3ccc(C)cc3nc2N2CCOCC2)cc1,-1%,100µM*,8%,-22%,7%
Clc1cccc(Cl)c1C1Nc2cccc3cccc(c23)N1,7%,10%,56µM*,-9%,?
CCOC(=O)c1c(-c2ccccc2)csc1NC(=O)/C(C#N)=C\c1ccc(O)c(OC)c1,-4%,-5%,?,16µM*,-11%
CCOC(=O)c1cc(-c2ccc(OC)cc2)n(CCC(=O)NC2CCC(C)CC2)c1C (configuration not stated),nt,nt,nt,-8%,nt
Cc1ccc(CNC(=O)c2cccc3c2C(=O)c2ccc(N4CCOCC4)cc2S3(=O)=O)cc1,-26%,-1%,44%,?,-23%
SMILES,EPAC1 ag,EPAC2 ag,EPAC2 antag,USP1 inh,EPAC1 antag
COc1ccccc1N1CCN(C(=O)c2ccc(S(=O)(=O)N3CCCC3)cc2)CC1,-5%,7.9µM*,7%,-15%,1%
COc1cccc(Cn2c(=O)cc(C)c3c(C)nn(-c4ccc(C)cc4)c32)c1,nt,nt,nt,-16%,nt
CCOC(=O)c1ccccc1NS(=O)(=O)c1c(-c2ccc(C)cc2)csc1C(=O)OC,nt,nt,nt,-15%,nt
COC(=O)c1ccc(NC(=O)CN(c2cccc(C(F)(F)F)c2)S(C)(=O)=O)cc1,nt,nt,nt,-27%,nt
CCc1ccc(N=C2NC(=O)/C(=C/c3cc(Br)c(OCC(=O)O)c(OC)c3)S2)cc1,?,-5%,-6%,-18%,?
CN(C)c1ccc(C(CNC(=O)c2ccc(C(C)(C)C)cc2)N2CCOCC2)cc1 (configuration not stated),nt,nt,nt,-1%,nt
Cc1cccc(-n2c(SCC(=O)Nc3ccc(C)c(C)c3)nc3n[nH]c(C)c3c2=N)c1,nt,nt,nt,-25%,nt
c1ccc2c(c1)oc1c(-c3ccc4nccn4c3)cccc12,15%,18%,10µM*,nt,-4%
CCOC(=O)c1c(C)nc2sc(C(N)=O)c(N)c2c1-c1ccccc1,-7%,7.9µM*,-3%,-23%,-3%
CCCc1nn2c(=O)cc(COC(=O)CNC(=O)COc3ccc(C)cc3)nc2s1,nt,nt,nt,-16%,nt
Cc1cc(C=C2C(=O)c3ccccc3C2=O)c(C)n1-c1ccc(Cl)cc1,-8%,-176%,79µM*,-9%,0%
CCN(CC)c1ccc2nc3c4ccccc4c(=O)cc-3oc2c1,11%,10%,0%,-25%,-2%
CCOc1cc(/C=N/NC(=O)c2ccc(CN3CCOCC3)cc2)ccc1OC,2%,6%,-22%,?,-23%
O=C1Nc2ccccc2/C1=N\N=C\c1ccc(O)c(O)c1,2%,-9%,-16%,-3%,40µM*
Nc1c2c(=O)[nH]c(O)cc2nn1-c1ccccc1,13%,10%,7%,?,89µM*
O=C(NC[C@@H]1CCCO1)c1cccc2c1C(=O)c1ccc(N3CCOCC3)cc1S2(=O)=O,0%,8%,-9%,-26%,-3%
CN(C)c1ccc(C(=O)/C=C/c2cccnc2)cc1,3%,2%,0%,-4%,-10%
CC(=O)CCc1oc2ccccc2c1-c1ccccc1,16%,23%,25µM*,0%,-5%
CCCc1[nH]c2ccc(C(=O)OC)cc2c1CCC,-9%,16%,28µM*,-27%,-20%
